A selection: hits, their analogues and other compounds. The true share with any hit is near 3.5%.
GDH-TPI counter: GDH-TPI coupled enzyme inhibition counter-screen; GDH-TPI coupled enzyme counterscreen, NADH absorbance; inhibition, % at 4.8 µM; 360,000 tested, 1.2% active; AID 588335; in the data active = inhibition above about 30%;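 also: 0% = DMSO wells and 100% = wells lacking the enzyme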
Rv3671c inh: Rv3671c (M. tuberculosis) protease inhibition | 320,000 tested, 0.048% active | inhibition, % at 5.96 µM | P9WHR9; in the data active = inhibition above about 38%;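 also: extracellular domain of Rv3671c used as enzyme; 0% = enzyme with DMSO and 100% = no enzyme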
Mtb FBA inh: Mtb fructose-bisphosphate aldolase inhibition; purified M. tuberculosis FBA, fluorescence read-out; inhibition, % at 1 µM; 360,000 tested, 2.3% active; P9WQA3; in the data active = inhibition above about 27%;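 also: 0% = vehicle and 100% = reference inhibitor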
Target sequence (P9WQA3 whole entry, looked up): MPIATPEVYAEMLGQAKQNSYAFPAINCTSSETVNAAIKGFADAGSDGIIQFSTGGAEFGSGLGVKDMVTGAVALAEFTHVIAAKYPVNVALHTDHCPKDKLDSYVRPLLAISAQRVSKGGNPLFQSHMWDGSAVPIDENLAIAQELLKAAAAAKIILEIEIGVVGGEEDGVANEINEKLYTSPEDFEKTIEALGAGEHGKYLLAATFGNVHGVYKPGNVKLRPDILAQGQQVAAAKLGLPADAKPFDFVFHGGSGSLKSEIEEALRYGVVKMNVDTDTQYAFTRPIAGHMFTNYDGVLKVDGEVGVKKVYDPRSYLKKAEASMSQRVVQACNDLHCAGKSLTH
UGM FP inh: inhibitors of M. tuberculosis UDP-galactopyranose mutase. purified UGM, fluorescence polarization probe displacement. inhibition, % at 10 µM. 320,000 tested, 0.06% active. AID 504406; in the data active = inhibition above about 10%, passing the limit was not always enough
Starred values were filed as active, the others as inactive; nt = not tested or not shown; + = active, no number.

SMILES	GDH-TPI counter	Rv3671c inh	Mtb FBA inh	UGM FP inh
O=C(/C=C\Nc1ccc(Br)cc1)c1cccnc1	35*	4	-6	-3
O=C(COC(=O)c1cc(S(=O)(=O)N2CCCCC2)ccc1Cl)NC1CCCCC1	-10	nt	-2	nt
COc1ccc(-c2cc(=O)c3cc(OC)ccc3[nH]2)cc1	3	2	76*	-1
COc1ccc(C=NNC(=O)c2ccccc2NS(=O)(=O)c2cccs2)cc1O	26	1	4	-1
COc1ccccc1/C=C/C=N/NC(=O)CC1C(=O)NN=C1C (centres undefined)	37*	6	0	-3
N#Cc1nc(-c2ccccc2F)oc1N1CCCC1	19	-1	+	0
COc1ccccc1N1N=C(C(=O)c2ccccc2)C2C(=O)N(c3ccc(Br)cc3)C(=O)C21 (centres undefined)	4	1	3	31*
CC1Oc2cc3c(-c4c(O)cc(O)c5c(O)c6c(cc45)OC(C)C(C)C6=O)c(O)cc(O)c3c(O)c2C(=O)C1C (centres undefined)	27	40*	-2	1
Cc1ccc(C(=O)Nc2ccccc2C(=O)N2CCCC(C)C2)cc1 (centres undefined)	0	4	5	-1
COC(=O)COc1ccc(/C=C2/SC(=O)N(CC(=O)N3CCCC3)C2=O)cc1Br	36*	-4	-3	-3
CCS(=O)(=O)N1CCC(C(=O)Nc2ccc3c(c2)CCC3)CC1	5	-5	-2	-1
Cc1cc(C)c(C#N)c(N2CCOCC2)n1	8	3	25	2
Cc1cc(C(=O)NCCN2CCCCC2C)n(-c2ccccc2)n1 (centres undefined)	-2	-7	7	3
COC(=O)C(=N/Nc1ccccc1C(=O)OC)/C(C)=N/O	44*	1	-4	-1
CC1(C)SC(=S)N(/N=C/c2ccc(O)cc2)C1N(O)C(=O)Nc1ccc([N+](=O)[O-])cc1 (centres undefined)	35*	-45	-1	0
CN(Cc1c(F)cccc1Cl)C(=O)CNC(=O)c1sc2ccccc2c1Cl	-1	-8	5	1
CCN(C[C@H]1N[C@@](CC)(C(=O)OC)[C@H]2C(=O)N(C)C(=O)[C@@H]12)C(=O)Nc1ccc(C)cc1	2	6	0	1
CCN(CC)CCN(Cc1cc2cc3c(cc2[nH]c1=O)OCCO3)C(=O)NC1CCCCC1	8	2	14	2
COCCN(CCOC)C(=O)c1cc2c(=O)n3ccccc3nc2s1	32*	1	+	-1
CCN(CC)CCCn1c2c(c(SCC(=O)Nc3nc4ccccc4s3)nc1=O)CCC2	4	0	5	0
COc1ccc2oc(C(=O)OCC(=O)Nc3ccc(N4CCOCC4)cc3)c(C)c2c1	6	8	7	-1
O=C(COc1ccc([N+](=O)[O-])cc1)N/N=C/c1cc([N+](=O)[O-])ccc1N1CCOCC1	48*	6	-3	nt
Cc1cc(F)ccc1C(O)c1ncc(-c2ccc3ccccc3c2)[nH]1 (centres undefined)	12	nt	17	nt
COc1ccc2[nH]c(C(=O)O)c(NS(=O)(=O)c3ccc(C)cc3C)c2c1	1	-6	2	0
CCN(CC)CC(=O)Nc1ccc(-c2ccc(NC(=O)CN(CC)CC)c(OC)c2)cc1OC	-5	-7	-2	0
SMILES	GDH-TPI counter	Rv3671c inh	Mtb FBA inh	UGM FP inh
CCNc1nc(C)c(CN(C(C)=O)c2ccccc2)nc1C#N	8	7	126*	0
C/C(=N\n1c(C)nc2ccccc2c1=O)c1ccc(N)cc1	35*	-2	0	-1
CC(=O)c1ccc(Nc2nc(C(N)CC(C)C)cs2)cc1 (centres undefined)	32*	nt	7	nt
CCc1cc(=O)oc2c3c(cc(OCC(=O)NCCCOC)c12)OC(C)(C)CC3	9	0	+	1
COc1cccc(C2NC(=O)NC(C)=C2C(=O)OCC2CCCCC2)c1 (centres undefined)	0	-3	-2	-2
CC(SCc1cc(=O)n2c([nH]c3ccccc32)c1C#N)C(=O)O (centres undefined)	-3	3	21	1
C=CCOc1c2ccc(C(=O)NCc3ccc(C)cc3)cc2nn1C	-10	-3	13	-2
O=C(O)C1C(=O)NCC1c1ccccc1 (centres undefined)	-13	-1	-1	-1
CCCCCC(=O)Nc1c2c(nc3ccccc13)CCC2	-1	1	2	0
O=S(=O)(Nc1ccc(-c2cnco2)cc1)c1ccccc1	-6	-8	0	-1
O=C(N/N=C/c1ccc[nH]1)c1sc2ccccc2c1Cl	38*	-2	-4	2
Cc1ccc(S(=O)(=O)NC(C)C(=O)NC(C)c2cccs2)cc1 (centres undefined)	-4	7	1	0
Cc1ccc(C(=O)CSc2nc3ccc(C(=O)NCCN4CCCCC4)cc3c(=O)[nH]2)cc1	1	-17	0	0
O=C(Nc1nc2cc3c(cc2s1)OCCO3)c1ccco1	35*	-6	0	0
O=c1n(-c2ccccc2)c(=O)n2n1CC(O)C2	-1	-4	0	0
CCCn1c(=N)c(S(=O)(=O)c2ccccc2)cc2c(=O)n3cccc(C)c3nc21	-7	2	2	0
COCCN1C=C(C(=O)OC)C(c2ccc3c(c2)OCO3)C(C(=O)OC)=C1	12	-1	14	2
CC(C(=O)Nc1ccc(C(N)=O)cc1)N1C(=O)c2ccccc2S1(=O)=O (centres undefined)	14	-8	1	-2
O=C(COC(=O)c1cccs1)NCCN1C(=O)CSC1=O	7	0	1	0
CC(=O)N1CCc2cc(S(=O)(=O)NCCC(=O)N3CCc4ccccc4C3)ccc21	3	-3	-2	1
CCc1csc(CCNC(=O)C2CCC(=O)N(Cc3cccc(C(F)(F)F)c3)C2)n1 (centres undefined)	3	-10	3	5
CC(NC(=O)c1cccc2c1Oc1ccccc1S2)C(=O)O (centres undefined)	nt	nt	9	nt
COc1cc(OC)cc(C(=O)NC2CC(C)(C)NC(C)(C)C2)c1	14	0	+	5
Cc1ccccc1N(CC(=O)N/N=C/c1ccc(N(C)C)cc1)C(=O)c1ccccc1	40*	-12	10	1
CC1(C)C(=O)C=CC(=O)C(C)(C)C(=O)C=CC(=O)C(C)(C)C2=CC=C(O2)C(C)(C)C(=O)C=CC1=O	5	nt	-1	nt
SMILES	GDH-TPI counter	Rv3671c inh	Mtb FBA inh	UGM FP inh
Cc1c(N=C2N=C(NC(=O)c3ccc(F)cc3)c3ccccc32)c(=O)n(-c2ccccc2)n1C	7	-1	-4	18*
COc1ccc(N(CC(=O)Nc2ccccc2OC)S(=O)(=O)c2ccc(NC(C)=O)cc2)cc1	31*	-20	2	2
C[C@H]1CN([C@@H](C)CO)C(=O)CCCn2nncc2CO[C@@H]1CN(C)S(=O)(=O)c1cn(C)cn1	1	nt	1	nt
O=C(NN=Cc1ccc(OC(F)F)cc1)c1ccc(NS(=O)(=O)c2cccs2)cc1	33*	-18	0	0
Nc1ccc2c(c1)oc1ccccc12	13	0	57*	0
COc1ccccc1N1CCN(C(=O)/C=C/c2c(Cl)nc3ccccn23)CC1	47*	-9	0	4
O=C(NN=Cc1ccccc1OC(F)F)c1ccc(NS(=O)(=O)c2cccs2)cc1	32*	2	-4	0
Cc1cccc(C(=O)NNC(=O)c2ccc3ccccc3c2)c1	5	nt	-4	nt
CC(=O)Nc1cccc(-c2cc3c(c4c2ccn4C)C2CCC3O2)c1 (centres undefined)	nt	nt	161*	nt
O=C(NCc1cccnc1)/C(=C/c1ccc(-c2cccc(C(F)(F)F)c2)o1)NC(=O)c1ccccc1	33*	-3	2	-1
COCCn1c(C)cc(/C=C2/NC(=O)N(c3ccc(Cl)cc3)C2=O)c1C	2	1	-2	3

Assay outcomes as filed in PubChem.
